# Assay results as given in the supplement of paper PMC12282887.
# ± gives the standard deviation of the averaged measurements.
# Columns and labels:
# Test in all cases: promoter activity interaction Z-score (Lux/OD deviation from empty-vector control); higher = stronger promoter induction by the compound
# [1] = system: E. coli BW25113 acrABp lux reporter
# Outline: (§1)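 E. coli BW25113 luxCDABE reporter strains grew at 37°C in 40 µl LB Lennox in 384-well plates, with OD600 and luminescence read every 30 min for 12 h. After integration over 0–8 h for wild type or 1–9 h for deletion strains, wells under 10% of the median growth value were removed. Each score is the Z-transformed residual of growth-normalised luminescence fitted against a control.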
# [2] = system: E. coli BW25113 marRABp lux reporter
# Outline: as §1
# [3] = system: E. coli BW25113 micFp lux reporter
# Outline: as §1
# [4] = system: E. coli BW25113 ompFp lux reporter
# Outline: as §1
# [5] = system: E. coli BW25113 robp lux reporter
# Outline: as §1
# [6] = system: E. coli BW25113 soxSp lux reporter
# Outline: as §1
# [7] = system: E. coli BW25113 tolCp lux reporter
# Outline: as §1
# [8] = 0.064 µg/ml, genetic background: wild type
# [9] = 0.064 µg/ml, genetic background: ΔmarA
# [10] = 0.064 µg/ml, genetic background: Δrob
# [11] = 0.064 µg/ml, genetic background: ΔsoxS
# [12] = 0.13 µg/ml, genetic background: wild type
# [13] = 0.13 µg/ml, genetic background: ΔmarA
# [14] = 0.13 µg/ml, genetic background: Δrob
# [15] = 0.13 µg/ml, genetic background: ΔsoxS
# [16] = 0.26 µg/ml, genetic background: wild type
# [17] = 0.26 µg/ml, genetic background: ΔmarA
# [18] = 0.26 µg/ml, genetic background: Δrob
# [19] = 0.26 µg/ml, genetic background: ΔsoxS
# [20] = 0.51 µg/ml, genetic background: wild type
smiles,measurement,setting,value
C[C@H]1c2cccc(O)c2C(=O)C2=C(O)[C@]3(O)C(=O)C(C(N)=O)=C(O)[C@@H](N(C)C)[C@@H]3[C@@H](O)[C@@H]21 [Doxycycline],promoter activity interaction Z-score,[1]; [8],0.468 ± 0.23
same,promoter activity interaction Z-score,[1]; [9],-0.101 ± 0.52
same,promoter activity interaction Z-score,[1]; [10],0.667 ± 0.18
same,promoter activity interaction Z-score,[1]; [11],0.902 ± 0.18
same,promoter activity interaction Z-score,[1]; [12],1.36 ± 0.11
same,promoter activity interaction Z-score,[1]; [13],0.0555 ± 0.26
same,promoter activity interaction Z-score,[1]; [14],2.17 ± 0.61
same,promoter activity interaction Z-score,[1]; [15],2.67 ± 1.3
same,promoter activity interaction Z-score,[1]; [16],3.4 ± 0.4
same,promoter activity interaction Z-score,[1]; [17],-0.561 ± 0.26
same,promoter activity interaction Z-score,[1]; [18],3.18 ± 0.3
same,promoter activity interaction Z-score,[1]; [19],3.94 ± 0.66
same,promoter activity interaction Z-score,[2]; [8],0.973 ± 0.17
same,promoter activity interaction Z-score,[2]; [9],2.43 ± 0.098
same,promoter activity interaction Z-score,[2]; [10],0.676 ± 0.28
same,promoter activity interaction Z-score,[2]; [11],1.01 ± 0.13
same,promoter activity interaction Z-score,[2]; [12],2.72 ± 0.47
same,promoter activity interaction Z-score,[2]; [13],4.3 ± 0.47
same,promoter activity interaction Z-score,[2]; [14],1.1 ± 0.25
same,promoter activity interaction Z-score,[2]; [15],2.28 ± 0.13
same,promoter activity interaction Z-score,[2]; [16],3.51 ± 0.065
same,promoter activity interaction Z-score,[2]; [17],2.23 ± 1.1
same,promoter activity interaction Z-score,[2]; [18],0.478 ± 0.55
same,promoter activity interaction Z-score,[2]; [19],3.1 ± 0.92
same,promoter activity interaction Z-score,[2]; [20],0.833
same,promoter activity interaction Z-score,[3]; [8],1.47 ± 0.83
same,promoter activity interaction Z-score,[3]; [9],0.45 ± 0.069
same,promoter activity interaction Z-score,[3]; [10],-0.0978 ± 0.028
same,promoter activity interaction Z-score,[3]; [11],0.831 ± 0.11
same,promoter activity interaction Z-score,[3]; [12],2.59 ± 0.24
same,promoter activity interaction Z-score,[3]; [13],0.672 ± 0.35
same,promoter activity interaction Z-score,[3]; [14],0.226 ± 0.065
same,promoter activity interaction Z-score,[3]; [15],2.53 ± 0.24
same,promoter activity interaction Z-score,[3]; [16],1.58 ± 0.61
same,promoter activity interaction Z-score,[3]; [17],1.02 ± 0.22
same,promoter activity interaction Z-score,[3]; [18],-0.177 ± 0.23
same,promoter activity interaction Z-score,[3]; [19],2.84 ± 1.2
same,promoter activity interaction Z-score,[3]; [20],-0.656 ± 0.6
same,promoter activity interaction Z-score,[4]; [8],2.17 ± 0.36
same,promoter activity interaction Z-score,[4]; [9],2.03 ± 0.54
same,promoter activity interaction Z-score,[4]; [10],2.36 ± 0.68
same,promoter activity interaction Z-score,[4]; [11],2.91 ± 0.58
same,promoter activity interaction Z-score,[4]; [12],2.54 ± 0.84
same,promoter activity interaction Z-score,[4]; [13],1.92 ± 0.47
same,promoter activity interaction Z-score,[4]; [14],2.05 ± 0.15
same,promoter activity interaction Z-score,[4]; [15],3.33 ± 0.7
same,promoter activity interaction Z-score,[4]; [16],0.914 ± 0.97
same,promoter activity interaction Z-score,[4]; [17],-0.13 ± 1.5
same,promoter activity interaction Z-score,[4]; [18],-1.55 ± 0.46
same,promoter activity interaction Z-score,[4]; [19],2.96 ± 1.1
same,promoter activity interaction Z-score,[5]; [8],0.541 ± 0.37
same,promoter activity interaction Z-score,[5]; [9],0.726 ± 0.57
same,promoter activity interaction Z-score,[5]; [10],0.325 ± 0.7
same,promoter activity interaction Z-score,[5]; [11],1.37 ± 0.15
same,promoter activity interaction Z-score,[5]; [12],-0.332 ± 0.71
same,promoter activity interaction Z-score,[5]; [13],-0.921 ± 0.38
same,promoter activity interaction Z-score,[5]; [14],-0.263 ± 1.5
same,promoter activity interaction Z-score,[5]; [15],0.43 ± 1.4
same,promoter activity interaction Z-score,[5]; [16],-1.3 ± 0.03
same,promoter activity interaction Z-score,[5]; [17],-1.65 ± 0.046
same,promoter activity interaction Z-score,[5]; [18],-2.35 ± 0.43
same,promoter activity interaction Z-score,[5]; [19],-1.67 ± 0.45
same,promoter activity interaction Z-score,[5]; [20],-0.891 ± 0.46
same,promoter activity interaction Z-score,[6]; [8],0.306 ± 0.015
same,promoter activity interaction Z-score,[6]; [9],0.57 ± 0.091
same,promoter activity interaction Z-score,[6]; [10],0.328 ± 0.17
same,promoter activity interaction Z-score,[6]; [11],0.664 ± 0.32
same,promoter activity interaction Z-score,[6]; [12],0.688 ± 0.29
same,promoter activity interaction Z-score,[6]; [13],0.899 ± 0.1
same,promoter activity interaction Z-score,[6]; [14],0.658 ± 0.49
same,promoter activity interaction Z-score,[6]; [15],1.87 ± 0.49
same,promoter activity interaction Z-score,[6]; [16],1.52 ± 0.49
same,promoter activity interaction Z-score,[6]; [17],2.111 ± 0.021
same,promoter activity interaction Z-score,[6]; [18],0.693 ± 0.49
same,promoter activity interaction Z-score,[6]; [19],2.44 ± 1
same,promoter activity interaction Z-score,[6]; [20],1.1 ± 0.16
same,promoter activity interaction Z-score,[7]; [8],0.271 ± 0.51
same,promoter activity interaction Z-score,[7]; [9],1.62 ± 0.076
same,promoter activity interaction Z-score,[7]; [10],-0.121 ± 0.96
same,promoter activity interaction Z-score,[7]; [11],0.793 ± 0.57
same,promoter activity interaction Z-score,[7]; [12],0.44 ± 0.19
same,promoter activity interaction Z-score,[7]; [13],0.772 ± 1.2
same,promoter activity interaction Z-score,[7]; [14],0.309 ± 0.4
same,promoter activity interaction Z-score,[7]; [15],2.09 ± 0.67
same,promoter activity interaction Z-score,[7]; [16],0.167 ± 0.028
same,promoter activity interaction Z-score,[7]; [17],0.714 ± 0.019
same,promoter activity interaction Z-score,[7]; [18],2.36 ± 3.6
same,promoter activity interaction Z-score,[7]; [19],2.12 ± 1
same,promoter activity interaction Z-score,[7]; [20],0.561 ± 1.1
